NPR1 antag: antagonists of human natriuretic peptide receptor Npr1. 76,000 tested, 1.6% active. HEK293 hNpr1 GloSensor cGMP, ANP-stimulated luminescence. Potency, µM (series often up to 46.3 µM), for the others: top-dose activity change, negative = inhibition, actives largely listed as inhibitors; calls by dose curve; also: nearly all actives have a fitted effect of over 60% in size
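HEK293 cells stably expressing human Npr1 and cGMP GloSensor pGS-40F, loaded 2 h with 2% GloSensor reagent, given compound 30 min at room temperature. Luminescence read before and 20 min after 0.1 nM hNppA.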
FLuc inh: Photinus pyralis luciferase inhibition; P08659; Potency, µM (series often up to 115 µM), actives largely listed as inhibitors; purified P. pyralis luciferase, luminescence, biochemical; AID 1347043; 76,000 tested, 2.5% active; also: nearly all actives have a fitted effect of over 65% in size
Target sequence (P08659 whole entry, looked up): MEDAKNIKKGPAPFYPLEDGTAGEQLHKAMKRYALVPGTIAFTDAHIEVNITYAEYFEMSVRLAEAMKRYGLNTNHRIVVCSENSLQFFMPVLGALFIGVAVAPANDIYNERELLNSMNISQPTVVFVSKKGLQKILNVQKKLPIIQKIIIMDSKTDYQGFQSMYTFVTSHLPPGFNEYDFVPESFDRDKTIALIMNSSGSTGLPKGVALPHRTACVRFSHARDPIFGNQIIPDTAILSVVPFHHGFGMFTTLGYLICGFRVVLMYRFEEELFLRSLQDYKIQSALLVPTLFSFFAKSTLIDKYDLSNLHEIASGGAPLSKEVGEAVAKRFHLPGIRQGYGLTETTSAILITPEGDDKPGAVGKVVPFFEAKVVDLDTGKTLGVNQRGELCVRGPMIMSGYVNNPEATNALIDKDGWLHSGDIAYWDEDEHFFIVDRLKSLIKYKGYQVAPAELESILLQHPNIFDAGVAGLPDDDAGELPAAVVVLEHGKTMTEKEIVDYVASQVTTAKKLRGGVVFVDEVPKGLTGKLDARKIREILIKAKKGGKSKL
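Luminescence read by CCD imaging after purified firefly luciferase (10nM final) was added to substrate buffer holding 10uM D-luciferin and 10uM ATP, pH 7.5, pre-dosed with compound.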
3T3 cytotox: NIH 3T3 cell cytotoxicity; NIH 3T3 viability, CellTiter-Glo ATP luminescence, 48-72 h; Potency, µM (series often up to 96.7 µM), inactives show at the highest dose activity change, negative = cytotoxicity, usual class: inhibitors; 94,000 tested, 4.3% active; also: nearly all actives have a fitted effect of over 55% in size
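ATP-dependent luminescence (CellTiter-Glo) served as the viability signal for NIH 3T3 cells treated with compound for 48 or 72 hr at 37 °C.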
HEK293 tox: HEK 293 cell cytotoxicity | 94,000 tested, 6.6% active | HEK 293 viability, ATP luminescence (CellTiter-Glo), 48-72 h | Potency, µM (series often up to 115 µM), inactives show at the top dose activity change, negative = cytotoxicity, most hits filed as inhibitors; also: nearly all actives have a fitted effect of over 60% in size
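Luminescence from cellular ATP, measured with CellTiter-Glo, indicates HEK 293 viability. Cells plated at 250 cells/well are treated with compound for 48 or 72 hr at 37 degree Celsius before reagent addition.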
Active calls of the source: *; i = inactive; ? = inconclusive; / = not tested or not shown; ! = not active in a repeat; [ ] = dose if it differs, or a comment. Compounds with a hit are over-represented: about 11% of the library has one in this group of screens. Unless noted, calls follow the shape of the dose curve; as a rule, active = well fitted curve in the direction sought with a large enough effect; inconclusive = small, poorly fitted or top-dose-only effect, or another doubt; inactive = no such curve, though single readings can be large; an effect the other way counts as inactive or inconclusive. % is scaled to controls: 0 for no effect and ±100 for the full control effect; potency is read from the fitted curve at half-maximal effect.

SMILES | NPR1 antag | FLuc inh | 3T3 cytotox | HEK293 tox
CCC(=O)N1CCc2c(C(=O)Nc3ccc(C)cc3)cccc21 | 0% | i | -24% | -23%
CNC(=O)CCn1ncc2cc(OC3CCc4cccc(-c5ccccc5F)c43)ccc21 (centres undefined) | ? | i | 50µM* | ?
CNC(=O)CCn1ncc2cc(OC3CCc4cccc(-c5cnn(C)c5)c43)ccc21 (centres undefined) | 1%[70.6 µM] | i | ? | 50µM*
CN(CCNC(=O)C1(CCO)CC12CCOCC2)C1CCCCC1 (centres undefined) | / | / | -23% | 1%
CCc1ccccc1S(=O)(=O)N1CCN(C2CCN(Cc3ccccn3)C2=O)CC1 (centres undefined) | -12% | i | -26% | -25%
O=C(NC1CCCCC1)C1CCc2nnc(-c3ccccn3)n21 (centres undefined) | / | / | 4%[138 µM] | 2%[172 µM]
O=C(NCc1cc(F)cc(F)c1)C1CCN(C(=O)c2ncn3c2COC(c2ccc(F)cc2)C3)CC1 (centres undefined) | -1% | ? | 0% | -19%
Cc1ccc(NC(=O)Nc2ccccc2)c(=O)n1CC(=O)N1CCN(c2ccccc2)CC1 | -1% | 11µM* | i | ?
O=C(c1ccc(Cl)nc1)N1CCCC(C(=O)N2CCC(N3CCOCC3=O)CC2)C1 (centres undefined) | / | / | -8% | -1%
O=C(c1ccccc1F)N1CCCC(C(=O)N2CCC(N3Cc4cccn4C3=O)CC2)C1 (centres undefined) | / | / | -29% | ?
COc1ccc(F)cc1-c1cccc(C(=O)NCC(=O)NCc2ccc3c(c2)OCO3)c1 | / | / | ? | 50µM*
CC(C)(C)CN[C@H]1C[C@@H](Cc2cc(COc3ccccc3)on2)C1(C)C | -12%[70.6 µM] | i | 28µM* | 22µM*
CC(c1ccc(-c2cc(N3CCN(C)CC3)nc(N)n2)cc1)N1CCOCC1 (centres undefined) | 1% | i | -19% | ?
CNC(=O)N1CCc2c(sc3ncnc(N(C)C)c23)C1 | -7% | i | ? | -1%
COC1CN(c2cccc(F)c2)C12CCN(S(=O)(=O)c1cccc(F)c1)CC2 (centres undefined) | / | / | ? | 28µM*
O=C(c1ccccc1)N1CCC2(C1)C(=O)N(Cc1ccccc1)c1ccccc12 (centres undefined) | -27% | i | ? | ?
Cc1csc(NC(=O)c2nc3c(o2)CCN(Cc2ccc4[nH]ccc4c2)CC3)n1 | -17%[70.6 µM] | 35µM* | ? | 100µM*
COc1ccc(OCc2nnc(C(=O)N3CCC[C@@H]3c3nc4ccccc4[nH]3)n2-c2ccccc2)cc1 | 4% | i | 11µM* | -11%
Cc1nnc([C@H]2CCN(Cc3c[nH]c4ccccc34)C2)o1 | 5%[70.6 µM] | i | -6%[174 µM] | -6%[230 µM]
O=C(NCCc1cccs1)c1cccc2c1CCN2C(=O)Nc1ccccc1 | -20% | 16µM* | ? | ?
COCCCn1c(=O)c(C(=O)Nc2ccc(F)cc2)nc2cccnc21 | / | / | -27%[138 µM] | ?
COc1ccc(OC)c(CN2CCNc3cnc(-c4ccccc4)cc3C2)c1 | -22%[70.6 µM] | i | 89µM* | 56µM*
CCc1nc2c(c(-c3ccc(OC)cc3)n1)CN([S+](=O)([O-])c1cccs1)CC2 | / | / | 11µM* | 1%
COc1cccc(CNC(=O)[C@@H]2C[C@@H](O)CN2C2CCN(C(=O)c3ccc(C)s3)CC2)c1 | -2% | i | -17% | 0%
COc1ccc(C(=O)N2CCCC(C(=O)N3CCC(c4nc5ncccc5[nH]4)CC3)C2)cc1 (centres undefined) | / | / | -18% | -3%
SMILES | NPR1 antag | FLuc inh | 3T3 cytotox | HEK293 tox
CC1=C[C@@H](CNS(=O)(=O)c2ccccc2)[C@H](C(C)C)C[C@H]1Cc1nc2ccncc2[nH]1 | -23%[70.6 µM] | i | 79µM* | 71µM*
c1ccc(-c2nnc([C@H]3CCN(Cc4ccco4)C3)o2)cc1 | -2%[70.6 µM] | 50µM* | -8%[174 µM] | ?
CC(C)NC(=O)NCCNC(=O)c1ccc(-c2cncnc2)cc1 | / | / | -7%[138 µM] | 0%[172 µM]
N#Cc1ccc(CN2CCCCCCNC(=O)[C@@H]3C[C@@H](C(=O)N4CCc5ccccc5C4)C[C@@H]32)cc1 | -14% | i | ? | ?
O=C(Nc1ccc(Cl)nc1)c1ccn2nccc2c1 | -20%[70.6 µM] | i | -7%[138 µM] | -2%[172 µM]
COc1ccc(-c2ccc(C(=O)NC3CC3)cc2)nn1 | / | / | ? | 89µM*
O=C(c1ccccc1OCC1CCCN(Cc2c[nH]c3ccccc23)C1)N1CCCCC1 (centres undefined) | / | / | ? | 50µM*
CC(C)(C)COC(=O)N1C[C@@H](CO)[C@@H]2Oc3c(F)cccc3[C@@H]21 | / | / | 32µM* | ?
O=C(Cc1ccc(F)cc1)N1CCN(c2nccc(Nc3ccccc3F)n2)CC1 | / | / | 18µM* | 18µM*
CCCCc1cc(C[C@H]2CNCC[C@H]2CC(=O)N(C)Cc2ccccc2)no1 | -4%[70.6 µM] | i | ? | 100µM*
NC1(C(=O)N2CCCC(CCc3ccccc3F)C2)CCC1 (centres undefined) | 2% | i | -26% | ?
O=C(CC(c1cccc([N+](=O)[O-])c1)c1c[nH]c2ccccc12)NCCc1ccccc1 (centres undefined) | ? | i | 25µM* | 32µM*
CC1(C)[C@H]2CC[C@@H](CNC(=O)c3ccccc3)[C@@H]1C2 | 1%[70.6 µM] | i | ? | ?
COc1ccc(-c2nc(-c3ccccc3)nc3c2CN(C(=O)C2CC2)CC3)cc1 | -9% | i | ? | ?
O=C(Cc1cccc(Cl)c1)NCc1c[nH]c2ncccc12 | -1%[70.6 µM] | ? | -28%[138 µM] | ?
CCN(C(=O)CN1C(=O)NC2(CCC(C)CC2)C1=O)c1cccc(C)c1 (centres undefined) | 3% | i | -25% | -26%

Bioassay records deposited in PubChem BioAssay by National Center for Advancing Translational Sciences (NCATS).
